Shown are actives, neighbours in structure and some others; about 3.4% of the full set was active somewhere.
TEAD-YAP inh – TEAD-YAP interaction inhibition; AID 1259422; HEK-TIYL cells, TEAD-Gal4/YAP UAS-luciferase luminescence; inhibition, % at 9.12 µM; 640,000 compounds, 1.4% hits; in the data active means inhibition above about 32%;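 further: 0% = median of test compound wells and 100% = reference inhibitor wells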
FBW7 act – activators of human E3 ligase FBW7; normalized activity (activation), % at 26.1 µM; AlphaScreen FBW7–phospho-cyclin E peptide binding, activator screen; AID 1259310; 650,000 compounds, 0.13% hits; Q969H0; in the data active means normalized activity above about 1.9%;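 further: purified mutant Fbw7 with reduced substrate affinity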
GPR151 activ – activators of human GPR151; Q8TDV0; 650,000 compounds, 1% hits; PathHunter beta-arrestin GPR151 cells, luminescence; activation, % at 11.2 µM; in the data active means activation above about 4.9%;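 further: 0% = median of compound wells and 100% = cells with positive control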
Target sequence (Q8TDV0 whole entry, looked up): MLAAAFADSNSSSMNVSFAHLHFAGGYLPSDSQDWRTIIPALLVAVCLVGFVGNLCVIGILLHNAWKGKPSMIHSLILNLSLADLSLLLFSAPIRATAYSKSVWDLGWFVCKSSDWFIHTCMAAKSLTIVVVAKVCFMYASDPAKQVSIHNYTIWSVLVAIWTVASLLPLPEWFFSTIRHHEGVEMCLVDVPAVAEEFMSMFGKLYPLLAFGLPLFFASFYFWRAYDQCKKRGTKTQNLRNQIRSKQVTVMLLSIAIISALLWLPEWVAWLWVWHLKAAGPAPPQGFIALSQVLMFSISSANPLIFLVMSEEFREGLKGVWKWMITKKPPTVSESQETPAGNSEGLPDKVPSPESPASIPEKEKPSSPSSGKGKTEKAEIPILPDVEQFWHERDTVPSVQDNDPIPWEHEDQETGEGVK
MITF primary – human MITF inhibition, primary screen. O75030. AlphaScreen MITF homodimerization, bead proximity signal. inhibition, % at 2.6 µM. 650,000 compounds, 0.91% hits; in the data active means inhibition above about 50%;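 further: 0% = vehicle wells with protein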
GPR151 conf act – confirmation of human GPR151 activators; shares compounds with GPR151 activ; GPR151 PathHunter beta-arrestin cells, luminescence, 90 min; % of EA-reagent control over plate median; activation, % at 11.2 µM; 6,700 tested, under 10 active; AID 1508609;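 active means mean percent activation across replicates above the confirmation screen cutoff of 4.91%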
GPR119 counter – counter-screen for GPR151 activators: effect on human GPR119; GPR119 PathHunter beta-arrestin cells, luminescence, 90 min; 0 = compound-well median, 100 = enzyme-acceptor control; activation, % at 11.2 µM; shares compounds with GPR151 activ; AID 1508611; 6,700 compounds, 0.3% hits;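 active means mean percent activation in the counterscreen above 29.09%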;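 further: counterscreen on off-target GPR119 to flag nonselective hits from the GPR151 activator screen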
Numbers without * were called inactive; . = no result given.

SMILES	TEAD-YAP inh	FBW7 act	GPR151 activ	MITF primary	GPR151 conf act	GPR119 counter
COC(=O)COc1ccc(S(=O)(=O)Nc2ccc(S(N)(=O)=O)cc2)cc1C	-6	0	5.9*	3	1	-1
O=C(Cc1ccccc1)N1CCOCC1	4	0	-2	7	.	.
Cc1ccc(C(C)(C)C)cc1S(=O)(=O)Nc1ccc(C(=O)NCC(=O)O)cc1	-4	0	0	4	.	.
CCn1c(SCC(=O)Nc2cccc(C(=O)O)c2)nnc1-c1cccc(C)c1	1	1	0	7	.	.
O=[N+]([O-])c1cccc(C2CC(c3ccc(Br)cc3)=NN2S(=O)(=O)c2ccccc2)c1 (stereo unspecified)	-4	0	5.4*	8	0	12
CC(C)C(=O)Nc1nnc(SCc2ccc(Cl)cc2)s1	3	0	5.1*	3	0	9
CCN(CC)C(=O)C1CCCN(c2nc(Nc3cc(OC)c(OC)c(OC)c3)nc(N(CC)CC)n2)C1 (stereo unspecified)	-7	0	14*	-2	0	-3
Cc1nc2c(nnn2Cc2ccccc2)c(=O)n1Cc1ccccc1	10	0	10*	-4	0	5
COc1ccccc1CNc1ccccc1C(=O)N1CCOCC1	1	0	1	14	.	.
Cc1ccc(C2C3=C(CC(C)(C)CC3=O)Nc3n[nH]c(C)c32)cc1 (stereo unspecified)	9	0	8.4*	6	0	0
O=C(COc1ccc(/C=C2/NC(=O)N(c3ccccc3)C2=O)cc1)Nc1ccc(F)cc1	3	0	-1	15	.	.
O=C(O)c1c(O)c2ccccc2[nH]c1=O	3	0	-1	9	.	.
COc1ccc(/C=C2\SC(=S)N(CCC(=O)NCCO)C2=O)cc1	-19	0	5.1*	25	0	1
O=C1C(=C2C=CN(CCc3ccccc3)C=C2)C(=O)c2ccccc21	-65	0	-1	-7	.	.
Cc1ccc(S(=O)(=O)CCC(=O)N2CCN(c3ccccn3)CC2)cc1	-3	0	5.1*	4	0	-3
CCCCn1c(CNC(=O)Cc2ccccc2)nnc1SCC(=O)Nc1sc2c(c1C(=O)OCC)CCC2	2	0	2	5	.	.
Cc1cccc(C)c1NC(=O)c1nc(S(C)(=O)=O)ncc1Cl	-25	0	0	-15	.	.
COc1ccc(NC(=S)N2CCC(N(C)C(C)C)CC2)cc1	-9	0	5.9*	-3	-1	-14
CSc1ccc(Cc2nnc(NC(=O)c3cc(C)oc3C)o2)cc1	11	0	-1	2	.	.
CCCCC(=O)N1c2ccccc2NC2=C(C(=O)CC(C)(C)C2)C1c1cccc([N+](=O)[O-])c1 (stereo unspecified)	8	0	2	-1	.	.
Cc1cnc(Nc2ccc(N3CCOCC3)cc2)nc1NCc1cccnc1	-9	0	0	8	.	.
CCCS(=O)(=O)N1CCN(Cc2cccc(F)c2)CC1	-9	0	2	45	.	.
Cc1cc(=O)[nH]c(N/N=C/C=C2\N(C)c3ccccc3C2(C)C)n1	6	-1	5.0*	24	0	-3
Cc1ccc(/C=C(\C#N)C(=O)Nc2cccc(Cl)c2Cl)o1	-2	0	0	8	.	.
O=C(CN1CCN(S(=O)(=O)c2ccc3c(c2)OCCO3)CC1)c1cccs1	-3	0	9.7*	0	0	-1
SMILES	TEAD-YAP inh	FBW7 act	GPR151 activ	MITF primary	GPR151 conf act	GPR119 counter
COc1ccc(NC(=O)CSc2cn(Cc3ccc(F)cc3)c3ccccc23)c(OC)c1	-8	0	1	-3	.	.
COc1ccc(-c2nc3cc(Cl)ccc3o2)cc1OC	-44	0	5.8*	8	1	-2
CCOc1cc(CN2CCc3nnc(C(NS(C)(=O)=O)C(C)C)n3CC2)ccc1O (stereo unspecified)	-3	0	8.1*	-3	0	2
CN(C)c1ccc(/C=C(\C#N)C(=O)NCC2CCCO2)o1 (stereo unspecified)	-39	0	-1	5	.	.
CCc1ccc(CN2CC[C@H]3[C@H](CCC(=O)N3CCCn3ccnc3)C2)cc1	18	1	0	11	.	.
Cn1c(Cn2nnc(-c3ccccc3)n2)nnc1SCC(=O)Nc1ccccc1Cl	-13	0	7.6*	-4	1	19
COc1ccc(C(=O)Oc2ccc(NC(=O)Cc3nn(C)c(=O)c4ccccc34)cc2)cc1	-4	0	0	-7	.	.
COC(=O)c1ccc(SCC(=O)NCc2ccccc2)c([N+](=O)[O-])c1	6	0	7.4*	2	0	-6
CCC(C)NC(=O)c1cn(-c2cccc(OC)c2)c(=O)c2ccccc12 (stereo unspecified)	-3	0	5.4*	3	0	2
OCCNCC(O)COc1ccccc1 (stereo unspecified)	8	1	0	4	.	.
O=C(Nc1nc2ccc(F)cc2s1)c1cccc(Oc2ccccc2)c1	-11	0	-1	-3	.	.
NC(=O)c1cccc(-c2cnn3c(N4CCCCC4CCO)ccnc23)c1 (stereo unspecified)	-28	-1	1	-15	.	.
O=C1c2ccccc2S(=O)(=O)NN1CC(=O)N1CCc2ccccc21	-33	0	0	0	.	.
COc1cc(C)cc(CN2CCN(Cc3ccc4c(c3)OCO4)CC2)c1O	-11	0	5.3*	0	0	7
Cc1ccc(C(=O)CC(=O)C(=O)Nc2ncccc2O)c(C)c1	5	-1	8.3*	-24	0	9
Cn1c(SCC(=O)NCCc2ccccc2)nnc1-c1ccncc1	5	0	6.1*	5	1	1
CCOC(=O)/C(=C\c1ccccc1)NC(=O)c1ccc(I)cc1	-17	0	2	15	.	.
CC(C)N1C(=O)C(O)(CC(=O)c2ccc3ccccc3c2)c2ccccc21 (stereo unspecified)	2	0	6.2*	6	-1	-9
CCOc1cc(C(=O)NCc2ccccc2)ccc1OC	1	0	14*	-6	0	-8
C/C(=N\NC(=S)NCc1ccco1)c1cccc([N+](=O)[O-])c1	7	0	5.0*	3	2	10
CC(C)c1ccc(/C=N/Nc2nncc(=O)[nH]2)cc1	-44	-1	5.6*	17	0	-12
CCCN(CCC)C(=O)c1sc2nc(C)nc(N3CCCCC3)c2c1C	-3	0	5.5*	-2	1	-2
COc1cc(CN2CCN(C(=O)c3cc(OC)c(OC)c(OC)c3)CC2)c([N+](=O)[O-])cc1OC	-4	0	-2	36	.	.
O=C1C(=O)N(c2nc3ccccc3s2)C(c2ccccc2)/C1=C(\O)c1ccccc1 (stereo unspecified)	12	0	4.9*	9	1	15
COc1ccc(N=C2SC(C(=O)Nc3ccc(C)c(Cl)c3)CC(=O)N2CCc2ccc(OC)c(OC)c2)cc1 (stereo unspecified)	-7	0	0	27	.	.
O=C(Nc1ccc(-c2nc3ccccc3o2)cc1)c1cc([N+](=O)[O-])ccc1Cl	9	0	0	11	.	.
Cc1cc(C)n(C(=O)CSc2ccc(Cl)cc2)n1	8	1	7.8*	15	-1	-15
CCOc1ccc(CCNC(=O)c2[nH]c(C)c(C(C)=O)c2C)cc1OCC	-6	0	14*	-2	0	2
Cc1ccc(NC(=O)C2CCN(S(C)(=O)=O)CC2)cc1	12	0	10*	5	0	-1
